From PubChem BioAssay
Inconclusive results are not listed. Active and inactive are the calls of the source. No cut-off is given here; in the data, nearly all actives have AC50 up to about 23 µM.

Experiment: viability loss in pontine glioma line – cell-based, SU-DIPG-XIII, MIPE5.0, CellTiter-Glo, qHTS, dose response (AID 1347064);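 for AC50: cells exposed to compound for 48 hours before the viability read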
Conditions: CellTiter-Glo ATP luminescence

| SMILES | AC50 | outcome |
| --- | --- | --- |
| O=C(Nc1ccc([N+](=O)[O-])cc1Cl)c1cc(Cl)ccc1O | 1.18 µM (active) | – |
| CNC[C@H](O)c1cccc(O)c1 | – | inactive |
| O=NN(CCCl)C(=O)NCCCl | – | inactive |
| COc1ccnc(CS(=O)c2nc3ccc(OC(F)F)cc3[nH]2)c1OC (centres undefined) | – | inactive |
| COc1ccc2cc3[n+](cc2c1OC)CCc1cc2c(cc1-3)OCO2 | 16.6 µM (active) | – |
| CN(Cc1cc(Br)cc(Br)c1N)C1CCCCC1 | 20.9 µM (active) | – |
| O=C(NC(Cc1cc(=O)[nH]c2ccccc12)C(=O)O)c1ccc(Cl)cc1 (centres undefined) | – | inactive |
| NC(=O)NO | – | inactive |
| Cc1ccc(S(=O)(=O)NC(=O)NN2CC3CCCC3C2)cc1 (centres undefined) | – | inactive |
| OC[C@H]1O[C@@H](O[C@@H]2[C@@H](CO)O[C@](O)(CO)[C@H]2O)[C@H](O)[C@@H](O)[C@H]1O | – | inactive |
| CCOC(=O)C(C)(C)Oc1ccc(Cl)cc1 | – | inactive |
| NC(=O)c1ncn([C@@H]2O[C@H](CO)[C@@H](O)[C@H]2O)n1 | – | inactive |
| CN(C)c1ccc(C(=C2C=CC(=[N+](C)C)C=C2)c2ccc(N(C)C)cc2)cc1 | 1.48 µM (active) | – |
| Cn1cnc2c1c(=O)[nH]c(=O)n2C | – | inactive |
| COc1ccc(CCN(C)CCCC(C#N)(c2ccc(OC)c(OC)c2)C(C)C)cc1OC (centres undefined) | – | inactive |
| O=c1oc2c(O)c(O)cc3c(=O)oc4c(O)c(O)cc1c4c23 | – | inactive |
| O=C(O)c1cn(-c2ccc(F)cc2)c2cc(N3CCNCC3)c(F)cc2c1=O | – | inactive |
| CN1C(C(=O)Nc2ccccn2)=C(O)c2sccc2S1(=O)=O | – | inactive |
| NC(CO)C(=O)NNCc1ccc(O)c(O)c1O (centres undefined) | – | inactive |
